Source: PubChem BioAssay AID1851 (National Center for Advancing Translational Sciences (NCATS), 2009)
Several values for one entry are separate records, joined by “and”; a condition that tells them apart may be missing. Equal entries are not always repeated. About 5,100 (32%) of roughly 16,000 compounds were called active. Another 25% or so got no clear call; they are omitted. The list shows a part of the results. Values without a mark were called inactive. The call rests on the fitted dose curve; in most records, active means well fitted curve in the direction sought with a large enough effect; inconclusive means small, poorly fitted or top-dose-only effect, or effect the other way; inactive means no such curve, though single readings can be large or run the other way.

Molecular target: Cytochrome P450 3A4 (Homo sapiens) (UniProt P08684)
Assay: Cytochrome panel assay with activity outcomes
Conditions: recombinant CYP, pro-luciferin dealkylation, luminescence, p450-cyp3a4; series mostly up to 57.1 µM
On the % scale 0 is the no-effect control and ±100 the full control effect.

Sequence of Cytochrome P450 3A4 (Homo sapiens) (P08684 whole entry, looked up): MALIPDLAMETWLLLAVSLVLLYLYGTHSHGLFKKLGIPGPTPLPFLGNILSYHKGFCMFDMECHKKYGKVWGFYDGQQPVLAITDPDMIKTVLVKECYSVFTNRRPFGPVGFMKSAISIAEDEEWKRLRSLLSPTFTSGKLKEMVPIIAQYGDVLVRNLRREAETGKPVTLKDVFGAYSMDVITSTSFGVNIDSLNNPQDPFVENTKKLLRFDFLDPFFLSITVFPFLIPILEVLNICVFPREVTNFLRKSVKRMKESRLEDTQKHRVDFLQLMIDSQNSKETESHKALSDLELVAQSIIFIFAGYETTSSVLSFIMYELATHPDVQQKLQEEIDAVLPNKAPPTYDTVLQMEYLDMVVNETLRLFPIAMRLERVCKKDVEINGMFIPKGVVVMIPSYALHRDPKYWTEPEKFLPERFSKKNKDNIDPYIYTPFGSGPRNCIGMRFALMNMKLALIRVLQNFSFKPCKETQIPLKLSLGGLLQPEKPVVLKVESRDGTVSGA

Structure (SMILES) | activity, negative = inhibition | AC50
CCc1cc2c(Sc3nc4ccccc4s3)ncnc2s1 | 6.04% [at 2.29 µM] | –
CC(C)C(=O)Nc1ccc(NC(=O)c2cccnc2)cn1 | – | inactive
CC1CCN(CC[S-])CC1.O.O.[Cl][Pt] | -1.49% [at 11.4 µM] | –
CN(Cc1ccco1)c1cc(-c2ccc3c(c2)OCO3)ncn1 | – | 3.98 µM (active)
Cc1ccccc1-c1cc(C(=O)n2cccn2)c2cc(Cl)ccc2n1 | – | inactive
COc1ccc(C(=O)N2CCC3(CCN(Cc4ccc(C#N)cc4)CC3)CC2)cc1 | – | inactive
CCOC(=O)CSc1nc(-c2ccccc2)nc2ccccc12 | – | inactive
O=C(O)c1ccccc1C(=O)NNc1ccc(Cl)cc1 | – | 7.94 µM (active)
Cc1cc2nc(-c3ccc(SCC(=O)N4CCc5ccccc54)nc3)[nH]c2cc1C | -3.98% [at 2.29 µM] | –
COc1ccc(Oc2c(C=O)c3ccccc3n2C)cc1 | – | 17.8 µM (active)
Nc1nc2ncc(CNc3ccc(C(=O)N[C@@H](CCC(=O)O)C(=O)O)cc3)nc2c(=O)[nH]1 | – | inactive
O=C(NCc1ccco1)c1nc2c(nnn2Cc2cccc(Cl)c2)c(=O)[nH]1 | – | inactive
COC(=O)c1cc(NC(=O)CC2NC3CCCCC3NC2=O)cc(C(=O)OC)c1 (centres undefined) | – | 28.2 µM (active)
COc1cc(CNCc2cccs2)ccc1OCC(=O)NC(C)(C)C | – | 4.47 µM (active)
O=C(CCN1C(=O)C2C3C=CC(C3)C2C1=O)Nc1c(F)cccc1F (centres undefined) | – | 3.98 µM (active)
Cc1cccc(N(C)S(=O)(=O)c2ccc3[nH]c(=O)c(=O)[nH]c3c2)c1 | – | 14.1 µM (active)
CO[C@H]1[C@@H](OC(N)=O)[C@H](O)[C@@H](Oc2ccc3c(O)c(NC(=O)c4ccc(O)c(CC=C(C)C)c4)c(=O)oc3c2C)OC1(C)C | -7.19% [at 25.6 µM] | –
COC(=O)C/C=C\[C@@H](C)[C@@H](/C=N\OC[C@@H]1O[C@H](c2ccccc2)C=C[C@@H]1Oc1ccc(OC)cc1)OC | – | 3.16 µM (active)
Clc1ccc(Cn2c(-c3cccnc3Cl)nc3ccccc32)c(Cl)c1 | -20.9% [at 2.29 µM] | –
O=C(Cc1ccccc1)N/N=C/c1ccccc1OCc1ccc(Cl)cc1 | – | 15.8 µM (active)
CC(=O)NCCNc1nc(-c2c(C)noc2C)nc2ccccc12 | – | 15.8 µM (active)
COc1cccc(C2=NOC(C(=O)Nc3ccc(OC)c(OC)c3)C2)c1 (centres undefined) | – | 6.31 µM (active)
O=C(O)CSCNC(=O)CC12CC3CC(CC(C3)C1)C2 | – | 0.224 µM (active)
Cc1c(C(=O)Nc2nccs2)sc2nc(-c3cccs3)cc(C(F)(F)F)c12 | – | 14.1 µM (active)

Structure (SMILES) | activity, negative = inhibition | AC50
Cc1onc(-c2c(F)cccc2Cl)c1C(=O)N[C@@H]1C(=O)N2[C@H]1SC(C)(C)[C@H]2C(=O)O | -13.2% [at 11.4 µM] | –
Nc1cccc2cc(S(=O)(=O)Nc3ccc(C(=O)O)cc3)ccc12 | -7.54% [at 11.4 µM] | –
N#Cc1cc(N)ccc1Sc1ccc(Cl)cc1 | – | 5.62 µM (active)
CCCn1nc2cc(C(=O)NCc3ccc(C)cc3)ccc2c1OC | – | 14.1 µM (active)
COC(=O)[C@@]1(Cc2ccccc2)[C@H]2c3cc(C(=O)N(C)C)n(Cc4ccsc4Br)c3C[C@H]2CN1C(=O)c1ccccc1 | – | 1.58 µM (active)
COc1ccc(C(=O)NC(CO)c2nnc(SCc3ccc(Cl)c(Cl)c3)n2C)cc1 (centres undefined) | -5.47% [at 2.29 µM] | –
O=c1c(-c2cc(F)cc(F)c2)nc2cnc(N3CCNCC3)nc2n1Cc1cccs1 | – | 10 µM (active)
COc1ccc(OC)c2[nH]c(=O)c(CCNS(=O)(=O)c3ccc(C)cc3)cc12 | – | 7.94 µM (active)
O=C(O)[C@@H]1CCCN1Cc1cc2ccccc2c2ccccc12 | -12.1% [at 11.4 µM] | –
COCCNC(=O)c1sc2nc(-c3ccccc3)cn2c1C | – | inactive
CCN1CCN(c2nc(-c3ccccn3)nc3ccccc23)CC1 | 9.59% [at 2.29 µM] | –
O=C(CP(=O)(c1ccccc1)c1ccccc1)Nn1cnnc1 | – | inactive
Cc1cc(C)cc(C(=O)N(NC(=O)Nc2ccc(Cl)cc2)C(C)(C)C)c1 | – | 15.8 µM (active)
C[C@@H](C(=O)NCc1ccc(S(C)(=O)=O)cc1)[C@@H]1C[C@@]1(C)[C@@H](NC(=O)OCc1ccccc1)c1ccccc1 | – | 1 µM (active)
Cc1cnc(CNc2ncncc2-c2ccc(C(=O)N(C)C)cc2)cn1 | – | 12.6 µM (active)
O=C(O)CCSC1=NCCN1 | -3.67% [at 11.4 µM] | –
CN(Cc1ccco1)c1ncnc2ccc(-c3cccc(NS(C)(=O)=O)c3)cc12 | – | 5.01 µM (active)
O=C(Nc1ccccc1)N1CC2(CCN(C(=O)c3cnccn3)CC2)C1 | – | inactive
N#Cc1ccc(-c2ccccc2)nc1SCC(=O)c1cccc(Cl)c1 | – | inactive
CCOC(=O)c1cnn(-c2nc(-c3ccc(F)cc3)cs2)c1C(F)(F)F | – | inactive
O=C1C[C@@H](O)[C@@H](O)[C@H]2[C@@H]3C(=O)N(C[C@@H]4CCCO4)C(=O)[C@@H]3CC[C@H]12 | 9.5% [at 11.4 µM] and -5.79% [at 11.4 µM] | –
COc1ccccc1N1CCN(C(=O)/C=C/c2ccc3c(c2)OCO3)CC1 | – | 3.55 µM (active)
CC(C)(C)c1ccc(OCC(=O)NNC(=O)Cc2cccs2)cc1 | – | 3.98 µM (active)
Fc1ccc2nc(Nc3nc4c(s3)CCCC4)sc2c1 | – | 22.4 µM (active)

Structure (SMILES) | activity, negative = inhibition | AC50
CC(=O)NCCNc1ncnc2ccc(-c3ccccc3C(F)(F)F)cc12 | – | 6.31 µM (active)
CC(O)(CS(=O)(=O)Cc1ccccc1Cl)C(=O)Nc1cccc(C(F)(F)F)c1 (centres undefined) | – | 2.51 µM (active)
CC(C)OCCCN1CN(S(=O)(=O)c2cccc(Cl)c2)c2nc3ccccc3nc21 | – | 7.94 µM (active)
Cn1sc(NC(=O)c2ccccc2Cl)nc1=O | – | inactive
COc1ccc2[nH]cc(CCNc3cc(-c4ccccc4C)ncn3)c2c1 | – | 5.01 µM (active)
Cc1cccc(NC2=NC(=S)N(c3ccc(C(=O)O)cc3)C23CCCCC3)c1 | 10.4% [at 2.29 µM] | –
COC(=O)N1CCC[C@@]2(CCN(C(=O)Nc3ccccc3)C2)C1 | – | inactive
CCOC(=O)C1=C(CSc2nc3ccccc3s2)NC(=O)NC1c1cccc([N+](=O)[O-])c1 (centres undefined) | – | 6.31 µM (active)
COc1ccc(-c2nnn(CC(=O)NCCc3c[nH]c4ccccc34)n2)cc1OC | – | 8.91 µM (active)
Cc1ccccc1-c1nc(N2CCN(C)CC2)c2ccccc2n1 | – | 20 µM (active)
CCOC(=O)c1oc2nc(CC(C)C)c3c(c2c1N)CCC3 | – | 3.16 µM (active)
CC(C)(C(=O)c1cccnc1)c1cccnc1 | – | 1.26 µM (active)
CCc1ccc(C(C(=O)NCc2ccc(OC)cc2)N(CCOC)C(=O)Cc2cccs2)cc1 (centres undefined) | – | 1 µM (active)
CC(=O)OC1CCC(OC(C)=O)c2c1n([O-])c(C)c(C)[n+]2=O (centres undefined) | – | inactive
Cc1cc(OC(=O)c2ccccc2Cl)cc(=O)n1C | – | inactive
CCCOc1ccc(OCCNC2CCCC2)cc1 | 10% [at 2.29 µM] | –
CCOC(=O)c1sc2c(c1C)c(=O)c(C(=O)OCC)cn2CC | – | inactive
c1csc(CNc2ncncc2-c2ccoc2)c1 | – | 2 µM (active)
CC(C)c1cccc2nc3c(c([Si](C)(C)C(C)(C)C)c12)Cn1c-3cccc1=O | – | 12.6 µM (active)
O=C(NNC(=O)c1ccncc1)c1ccncc1 | -9.5% [at 11.4 µM] | –
COc1ccccc1CCn1c(=O)c(CCc2ccccc2)nc2cncnc21 | – | 3.16 µM (active)
O=C(O)Cc1cc(Cl)ccc1O | -2.24% [at 11.4 µM] | –
CCCCOC(=O)Nc1ccccc1C(=O)OC | 20.6% [at 11.4 µM] | –
CC(=O)N1CCC2(CC1)CCN(c1ccccn1)CC2 | – | inactive

Structure (SMILES) | activity, negative = inhibition | AC50
N/C(=N\c1nc2ccccc2o1)NC(=O)c1ccccc1F | – | inactive
CC(=O)OCCCN1c2ccccc2Nc2nnc(-c3ccccc3)cc21 | – | 12.6 µM (active)
CN(C)CCNC(=O)Cn1nc(-c2ccc(Cl)cc2)ccc1=O | – | inactive
C=C1CCO[C@@]2([C@H](O)[C@@](C)(O)CO)NC(=O)[C@]1(O)NC2=O | -2.69% [at 11.4 µM] | –
CCN(CC)c1nc(Nc2ccccc2)nc(Oc2ccc(C(=O)OC)cc2)n1 | – | inactive
O=C(Nc1cccc(Br)c1)/C(=C\c1cccnc1)NC(=O)c1ccco1 | – | 0.501 µM (active)
CN1CCN(c2ccc([N+](=O)[O-])cc2S(=O)(=O)N2CCOCC2)CC1 | – | inactive
Cc1nc2nc(-c3ccc(Cl)cc3)nn2c(C)c1Cl | – | inactive
C[C@]12CC3CC(N)(C1)C[C@@](C)(C3)C2 | – | inactive
COCCn1c(=O)c(-c2cc(F)cc(F)c2)nc2cnc(N3CCN(C)CC3)nc21 | – | inactive
Cc1c(NC(=O)C(Sc2ccccc2)c2ccccc2)cccc1[N+](=O)[O-] (centres undefined) | -28.3% [at 2.29 µM] | –
CC(=O)OC[C@@H]1O[C@@H](O/N=C2/C[C@@H](O)[C@@H](O)[C@@H]3[C@@H]4C(=O)N(C5CCCCC5)C(=O)[C@H]4CC[C@H]23)[C@H](OC(C)=O)[C@H](OC(C)=O)[C@@H]1OC(C)=O | -4% [at 11.4 µM] | –
Cc1ccc(/C=N/n2c(-c3cccs3)n[nH]c2=S)cc1 | – | 11.2 µM (active)
c1cncc(CNc2nc(-c3ccc4c(c3)OCO4)nc3ccccc23)c1 | – | 0.316 µM (active)
CC(=O)OC[C@@H]1O[C@H](C/C=N\OC[C@@H](C)[C@H](OCc2ccccc2)C(C)C)C=C[C@@H]1OC(C)=O | -18.2% [at 11.4 µM] | –
OCC1CCCN(Cc2ccc(-c3ccccc3)cc2)C1 (centres undefined) | – | inactive
CCC1=C(C)CN(C(=O)NCCc2ccc(S(=O)(=O)NC(=O)NC3CCC(C)CC3)cc2)C1=O (centres undefined) | – | inactive
Cc1cccc(C)c1NC(=O)N1CCC(N2CCCCC2)CC1 | – | inactive
O=S(=O)(O)c1ccc2c(N=Nc3cccc4ccccc34)c(O)c(S(=O)(=O)O)cc2c1 | 5.97% [at 11.4 µM] | –
Cc1ccccc1-c1nccc(-n2ccnc2)n1 | – | 1 µM (active)
Oc1ccc(/C=N/NC(=S)NCc2ccco2)cc1 | -2.66% [at 2.29 µM] | –
C[C@@]1(C(NC(=O)Cc2ccc(C(F)(F)F)cc2)c2ccc(-c3ccccc3)cc2)C[C@H]1C1CCCCC1 (some centres undefined) | – | inactive
